Experimental findings from PubChem BioAssay (NCI) are described below.

This is part of a sample that, as a whole, favours compounds with a hit. Of some 83,000 tested, about 20% had one in any assay.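 For each line, cells grew in 96-well plates with the test compound present at a single concentration for 48 hours.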 Unmarked numbers belong to inactive results. Active and inactive are the calls of the source. Rule for the calls: active = growth percent below 10; inactive = the rest.

Experiment in all cases: NCI-60 one-dose screen, 48 h (100 = growth as untreated, 0 = no growth, -100 = all killed)
One assay has as its system SK-MEL-2 melanoma. Conditions: 10 µM unless noted.
The subject of a further assay is SN12C renal. The conditions noted are these: 10 µM unless noted.
The test system of another assay is UO-31 renal. Conditions: 10 µM unless noted.
A further assay concerns TK-10 renal. The conditions noted are these: 10 µM unless noted.
Another assay has as its system ACHN renal. The conditions noted are these: 10 µM unless noted.
The next assay has as its system CAKI-1 renal. The conditions noted are these: 10 µM unless noted.
A further assay relates to A498 renal. The conditions noted are these: 10 µM.
The subject of another assay is HL-60(TB) leukemia. Conditions: 10 µM unless noted.
A further assay relates to CCRF-CEM leukemia. The conditions noted are these: 10 µM unless noted.

In the case of `O=C(NCCN1CC1)C(=O)NCCN1CC1`, the growth in the assay on SK-MEL-2 melanoma was 97.1%; with SN12C renal it was 87.3%; in the assay on UO-31 renal, 96.4%; in the assay on TK-10 renal, 83.6%; with ACHN renal, 67.9%; with CAKI-1 renal it was 20.9%. The growth in the assay on A498 renal is 105%; in the assay with HL-60(TB) leukemia, 63.1%; in the assay on CCRF-CEM leukemia it was 56.8%.

Consider `C=CCCCN=C=S`, for which the growth in the assay with SK-MEL-2 melanoma was 56%; in the assay with SN12C renal, 60.1%; with UO-31 renal, 70%; in the assay with TK-10 renal, 69.1%; in the assay on ACHN renal, 77.9%; in the assay with CAKI-1 renal, 83.3%. Further, the growth in the assay with A498 renal is 76%; in the assay with CCRF-CEM leukemia, 50.1%.

As for `CC(=O)[O][Hg][O]C(C)=O`, the growth in the assay on SK-MEL-2 melanoma is 90.3%; in the assay on SN12C renal, 106%; in the assay on UO-31 renal, 96.9%; in the assay with TK-10 renal, 138%; in the assay on ACHN renal, 108%; with A498 renal, 117%. Moreover, the growth with HL-60(TB) leukemia is 35.2%; in the assay on CCRF-CEM leukemia, 27.8%.

Turning to `N/C(=N/N=C/c1ccncc1)N[N+](=O)[O-]`, the growth was 104% with SK-MEL-2 melanoma; 95.8% in the assay on SN12C renal; 93.8% in the assay on UO-31 renal; 94.1% in the assay with TK-10 renal; 101% in the assay with ACHN renal; 99.2% with CAKI-1 renal. Also, the growth was 86.3% with A498 renal, 109% in the assay with HL-60(TB) leukemia and 101% in the assay with CCRF-CEM leukemia.

For `CC1(C)C(C(=O)c2cn(CCCCF)c3ccccc23)C1(C)C`, the growth in the assay on SK-MEL-2 melanoma is 86.4%; in the assay on SN12C renal, 103%; in the assay with UO-31 renal, 95.2%; in the assay with TK-10 renal it was 102%; in the assay with ACHN renal, 115%; in the assay on A498 renal, 92.9%. Further, the growth with HL-60(TB) leukemia was 76%; with CCRF-CEM leukemia it was 87.1%.

Regarding `COc1ccc(S(=O)(=O)Nc2c(/C=C\c3cc(OC)c(OC)c(OC)c3)ccc(OC)c2O)cc1OC`, the growth in the assay on SK-MEL-2 melanoma was 9.91% (active); in the assay with SN12C renal, 31%; in the assay on UO-31 renal it was 49.3%; with TK-10 renal, 70.9%; in the assay with ACHN renal it was 29.6%; in the assay on CAKI-1 renal, 22.8%. In addition, the growth is 4.28% (active) with HL-60(TB) leukemia and 12% with CCRF-CEM leukemia.

As for `CCCCN1CCCC[C@@H]1C(=O)N[C@H](C(=O)N(C)[C@H](C[C@@H](OC(C)=O)c1nc(C(=O)NC2CCC(C(=O)OC)CC2)cs1)C(C)C)C(C)C` (some centres undefined), the growth in the assay with SK-MEL-2 melanoma was 35.5%; in the assay with SN12C renal, 46.3%; in the assay on UO-31 renal it was 52.8%; in the assay on TK-10 renal it was 55.6%; in the assay with ACHN renal, 54.8%; in the assay on A498 renal it was 22.3%. Moreover, the values for the growth with HL-60(TB) leukemia and in the assay with CCRF-CEM leukemia were -30.4% (active) and 5.58% (active), respectively.

Consider `CC(=O)[O][Hg][c]1c(N)c(C)cc(C)c1F`, for which the growth is 11.6% in the assay on SK-MEL-2 melanoma; 5.86% (active) in the assay on SN12C renal; 35.1% with UO-31 renal; 97.4% with TK-10 renal; 62.9% in the assay on ACHN renal; 45.8% with CAKI-1 renal. The growth was 101% with A498 renal, -12.7% (active) in the assay on HL-60(TB) leukemia and -6.01% (active) in the assay with CCRF-CEM leukemia.

Turning to `Cc1cc(N(CCCl)CCCl)ccc1C=Nc1ccc(-c2csc(Cc3ccccc3)n2)cc1`, the growth is 109% in the assay on SK-MEL-2 melanoma; 49% with SN12C renal; 30.7% in the assay with UO-31 renal; 84.5% in the assay on TK-10 renal; 50.8% in the assay with ACHN renal; 25.4% in the assay with CAKI-1 renal. The growth with A498 renal is -45.8% (active); with CCRF-CEM leukemia, 33.9%.

Take `Oc1c(CCl)cc(Cl)cc1CCl`: the growth in the assay with SK-MEL-2 melanoma was 105%; in the assay on SN12C renal, 122%; in the assay on UO-31 renal it was 86.4%; with TK-10 renal it was 106%; with ACHN renal, 106%; in the assay on CAKI-1 renal, 104%. Moreover, the growth in the assay with A498 renal is 119%; in the assay with HL-60(TB) leukemia, 103%; with CCRF-CEM leukemia it was 108%.

Turning to `COc1ccc(/C=C\c2cc(OC)c(OC)c(OC)c2)c(NS(=O)(=O)c2ccc(C)cc2)c1O`, the growth in the assay on SK-MEL-2 melanoma was -6.34% (active); in the assay with SN12C renal, 35.6%; with UO-31 renal, 53.4%; in the assay with TK-10 renal, 65.2%; with ACHN renal, 23.7%; in the assay on CAKI-1 renal, 19.8%. Besides, in the assay with HL-60(TB) leukemia, the growth is 9.18% (active).

Regarding `CC(=O)O[C@H](C[C@H](C(C)C)N(C)C(=O)[C@@H](NC(=O)[C@H]1CCCCN1C)C(C)C)c1nc(C(=O)N[C@@H](Cc2ccccc2)C[C@H](C)C(=O)O)c(CCOCc2ccccc2)s1`, the growth with SK-MEL-2 melanoma is 2.3% (active); with SN12C renal, 9.77% (active); in the assay on UO-31 renal, 31.8%; with TK-10 renal, 31.3%; with ACHN renal, 12.3%; with CAKI-1 renal, 24.4%. The growth with HL-60(TB) leukemia was -29.3% (active); in the assay on CCRF-CEM leukemia, 9.38% (active).

Take `Nc1ccc(OCCNS(=O)(=O)c2cccc(S(=O)(=O)F)c2)c(Cl)c1`: the growth with SK-MEL-2 melanoma was 88.9%; in the assay on SN12C renal, 102%; in the assay on UO-31 renal it was -13.3% (active); in the assay with TK-10 renal, 102%; in the assay with ACHN renal, 96.2%; in the assay with CAKI-1 renal it was 86.8%. Also, the growth was 70.8% in the assay with A498 renal, 98.1% in the assay on HL-60(TB) leukemia and 93.5% in the assay with CCRF-CEM leukemia.

`CCCOC(=O)N[C@H]1CCc2c(Br)c(OC)c(OC)c(OC)c2-c2ccc(SC)c(=O)cc21`: the growth with SK-MEL-2 melanoma was 34.2%; with SN12C renal, 14.1%; in the assay with UO-31 renal, 20.7%; with TK-10 renal, 43%; in the assay on ACHN renal it was 27.6%; in the assay with CAKI-1 renal, 11.2%. For the same molecule, the growth with HL-60(TB) leukemia is -25.7% (active); with CCRF-CEM leukemia, 5.05% (active).

On to `O=C1C2CCC1C(N1CCCC1)CC2` (centres undefined), for which the growth in the assay on SK-MEL-2 melanoma was 103%; with SN12C renal, 100%; in the assay with UO-31 renal it was 87.5%; in the assay on TK-10 renal, 97.8%; in the assay on ACHN renal, 102%; with A498 renal, 92.2%. The growth was 97.2% in the assay on HL-60(TB) leukemia and 94.3% with CCRF-CEM leukemia.
